We go through 20 compounds from PubChem BioAssay (NCI).

Experiment [1] is described as follows: NCI Yeast Anticancer Drug Screen. Data for the rad50 strain (AID 155).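 Also: 0% = growth of vehicle-only cultures of the same strain.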 To be noted: S. cerevisiae rad50 strain growth inhibition; at 50.0 µM; stronger effect = higher value. A digest of the protocol:
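Yeast carrying a defined DNA repair defect were exposed to test compounds, and growth was compared with vehicle-treated controls to give percent inhibition.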

Experiment [2] is described as follows: NCI Yeast Anticancer Drug Screen. Data for the mec2-1 strain (AID 157). To be noted: S. cerevisiae mec2-1 strain, at 50.0 µM, stronger effect = higher value. The method in brief: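 Strain: mec2-1 (DNA repair/cell cycle alteration). Compound exposure, then growth measured; inhibition expressed relative to vehicle.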
A short description of experiment [3]: NCI Yeast Anticancer Drug Screen. Data for the sgs1 mgt1 strain (AID 161).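 Also: 0% = growth of cultures given vehicle only.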 To be noted: S. cerevisiae sgs1 mgt1 strain, at 50.0 µM, stronger effect = higher value. The method in brief:
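Test agents were incubated with a DNA-repair-mutant yeast strain. Growth was then read and compared against vehicle-treated controls.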

Experiment [4] can be described thus: NCI Yeast Anticancer Drug Screen. Data for the cln2 rad14 strain (AID 165).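 Also: 0% = growth equal to vehicle treated cultures.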 The following applies: S. cerevisiae cln2 rad14 strain, at 50.0 µM, stronger effect = higher value. The method in brief: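 Compounds are applied to the cln2 rad14 yeast strain, and growth is then compared with that of vehicle-treated cultures to give inhibition.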
Experiment [5] in a line: NCI Yeast Anticancer Drug Screen. Data for the bub3 strain (AID 167). The following applies: S. cerevisiae bub3 mutant strain, at 50.0 µM, stronger effect = higher value. The method in brief: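 Compounds were applied to a genetically altered yeast strain carrying a cell-cycle control defect. Growth inhibition was scored against vehicle-treated controls.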
Experiment [6] is described as follows: NCI Yeast Anticancer Drug Screen. Data for the mlh1 rad18 strain (AID 175). The following applies: S. cerevisiae mlh1 rad18 strain growth inhibition; at 50.0 µM; stronger effect = higher value. The method in brief:
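Read-out is yeast growth inhibition, calculated against vehicle-only controls. The compound was applied to a strain engineered with DNA damage repair alterations.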

The panel holds about 79,000 compounds, 15% with a hit somewhere; the sample as a whole holds those more often. Unmarked numbers belong to inactive results. The source made the active and inactive calls. Rule as the data show it: active = growth inhibition above about 70%; inactive = the rest.

For `CC(=O)c1c(-c2ccc(Cl)cc2)c(-c2ccc(Cl)cc2)nn(CCNC(C)C)c1=O`, the growth inhibition is 96.7% (active) in experiment [1]; 98.4% (active) in experiment [2]; 95.8% (active) in experiment [3]; 88.9% (active) in experiment [4]; 80.5% (active) in experiment [5]; 95% (active) in experiment [6].

Consider `COc1cc2c[n+](C)c3ccccc3c2cc1OC`, for which the growth inhibition was 4.75% in experiment [1]; 12% in experiment [2]; -16.6% in experiment [3]; -7.3% in experiment [4]; -21.1% in experiment [5]; -6.35% in experiment [6].

With `Nc1nc(-c2cccc([N+](=O)[O-])c2)c(N=Nc2ccc(Br)cc2)s1`, the growth inhibition in experiment [1] was 10.3%; in experiment [2], 12.4%; in experiment [3], 23.1%; in experiment [4], 15.8%; in experiment [5], -3.25%; in experiment [6], 5.95%.

For `Nc1ccc(S(=O)(=O)O)cc1[N+](=O)[O-]`, the growth inhibition in experiment [1] was 4.4%; in experiment [2] it was 3.8%; in experiment [3] it was -3.75%; in experiment [4] it was 1%; in experiment [5], 5.8%; in experiment [6], 12.6%.

As for `CN(C)c1ccc2c(c1[N+](=O)[O-])Cc1ccccc1-2`, the growth inhibition was 18.3% in experiment [1]; 3.3% in experiment [2]; 6.75% in experiment [3]; 14.6% in experiment [4]; 32.2% in experiment [5]; 6.05% in experiment [6].

Consider `COc1cccc2c1CCC1(O)OC(=O)CC21` (stereo not given), for which the growth inhibition is -17.4% in experiment [1]; 5.15% in experiment [2]; -20.5% in experiment [3]; 2.1% in experiment [4]; -6.5% in experiment [5]; -15.1% in experiment [6].

For `N#CCCCN1CCOCC1`, the growth inhibition was 0.8% in experiment [1]; -20.9% in experiment [2]; -7.9% in experiment [3]; 15.7% in experiment [4]; 0% in experiment [5]; 3.6% in experiment [6].

On to `Cn1cnc2cc([N+](=O)[O-])ccc21`, for which the growth inhibition was -9.6% in experiment [1]; -7.95% in experiment [2]; -32.2% in experiment [3]; -24.6% in experiment [4]; -9.6% in experiment [5]; 8.8% in experiment [6].

On to `Cc1c(C)c2ccc(OC(C)C(=O)O)cc2oc1=O` (stereo not given), for which the growth inhibition in experiment [1] is -10.9%; in experiment [2], 0.8%; in experiment [3], 22.2%; in experiment [4], 31.5%; in experiment [5], 10.1%; in experiment [6] it was 36%.

Regarding `O=C(NO)c1ccc(O)c(O)c1`, the growth inhibition is 2.1% in experiment [1]; 14.4% in experiment [2]; 5.55% in experiment [3]; -8.25% in experiment [4]; -8.45% in experiment [5]; -39% in experiment [6].

Consider `O=C(Nc1ccc(Cl)cc1)Nc1ccc(Cl)nn1`, for which the growth inhibition in experiment [1] is -29.2%; in experiment [2], 7.85%; in experiment [3] it was -10.1%; in experiment [4] it was -39.8%; in experiment [5], -6.8%; in experiment [6], -1.85%.

`O=S(CC(O)(c1ccccc1)c1ccccc1)c1ccccc1` (stereo not given): the growth inhibition in experiment [1] is 6.55%; in experiment [2], 14.4%; in experiment [3] it was 18%; in experiment [4], 36.2%; in experiment [5], 30.9%; in experiment [6] it was 23.5%.

For `OC1[C@H](O)CN(OCc2ccccc2)C[C@@H]1O` (stereo not given in full), the growth inhibition in experiment [1] is -13.9%; in experiment [2] it was -2.4%; in experiment [3], -15.1%; in experiment [4] it was -20.4%; in experiment [5], 7.85%; in experiment [6], -18.4%.

For `O=C(O)c1cc(=O)c2cc(Cl)ccc2[nH]1`, the growth inhibition was -15.5% in experiment [1]; -12.2% in experiment [2]; -17.1% in experiment [3]; -19% in experiment [4]; -9.9% in experiment [5]; -1.55% in experiment [6].

Take `O=C(O)CN(CCCCN(CC(=O)O)CC(=O)O)CC(=O)O`: the growth inhibition in experiment [1] was -6.8%; in experiment [2], -15.8%; in experiment [3], 9.3%; in experiment [4] it was -66.5%; in experiment [5], 16.4%; in experiment [6], -21.2%.

Turning to `CC(NC(=O)C(CSCc1ccccc1)NC(=O)OCc1ccccc1)C(=O)OCc1ccccc1` (stereo not given), the growth inhibition in experiment [1] is -38%; in experiment [2], -9.7%; in experiment [3], -11.2%; in experiment [4], 24.4%; in experiment [5] it was -3.05%; in experiment [6] it was 10.8%.

`CCCCNc1ccccc1`: the growth inhibition in experiment [1] is 30.4%; in experiment [2], 6.3%; in experiment [3] it was 28.8%; in experiment [4], -21%; in experiment [5] it was -6.25%; in experiment [6], 42.5%.

`CCOc1ccc(N2N=C(C)CCC2=O)cc1`: the growth inhibition in experiment [1] was 6.2%; in experiment [2] it was 1.9%; in experiment [3] it was 5.15%; in experiment [4] it was -10.6%; in experiment [5], 6.15%; in experiment [6], 0.2%.

Turning to `O=C1CC2(CCc3ccccc32)C(=O)N1CN1CCN(CCO)CC1` (stereo not given), the growth inhibition in experiment [1] is 12.6%; in experiment [2], -5.8%; in experiment [3], 3.9%; in experiment [4], 9%; in experiment [5] it was 7.15%; in experiment [6], 11.9%.

In the case of `O=C1/C(=C/c2ccccc2)CCc2ccc([N+](=O)[O-])cc21`, the growth inhibition is -2.9% in experiment [1]; -1.85% in experiment [2]; 8.25% in experiment [3]; 4.1% in experiment [4]; 0.95% in experiment [5]; -26.4% in experiment [6].
